For seven compounds, growth results are on record in PubChem BioAssay (NCI).

Holding throughout (assay): NCI-60 one-dose screen, 48 h (100 = growth as untreated, 0 = no growth, -100 = all killed)
Common to all, as to conditions: 10 µM unless noted

Experiment [1] concerns NCI-H23 lung.
In experiment [2] the test system is NCI-H226 lung.
Experiment [3] deals with NCI-H322M lung.
The subject of experiment [4] is HOP-62 NSCLC.
In experiment [5] the test system is NCI-H460 lung.
Experiment [6] concerns HOP-92 NSCLC.
For experiment [7], the system named is NCI-H522 lung.
In experiment [8] the test system is A549/ATCC NSCLC.
In experiment [9] the test system is 786-0 renal.
Experiment [10] relates to COLO 205 colon.
For experiment [11], the system named is DU-145 prostate.
The subject of experiment [12] is K-562 leukemia.
Experiment [13] has as its system MALME-3M melanoma.
The subject of experiment [14] is MDA-MB-231 breast.
Experiment [15] deals with RXF 393 renal.
The test system of experiment [16] is SF-268 CNS.
For experiment [17], the system named is SF-295 CNS.
In experiment [18] the test system is SF-539 CNS.
The test system of experiment [19] is UACC-257 melanoma.
In experiment [20] the test system is M14 melanoma.

Compounds without any hit were thinned out: in the full panel of roughly 83,000, 20% have a hit.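 The endpoint reported here, percent growth, reads 100 for growth as untreated, 0 for no net growth and -100 for all cells dead.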 Values without a mark were called inactive. Active and inactive are the calls of the source. How the source made its calls: active means growth percent below 10; inactive means the rest.

As to `C=CC(=O)Nc1cc2c(Nc3ccc(F)c(Cl)c3)ncnc2cc1OCCCN1CCOCC1`, the growth in experiment [1] is -54.4% (active); in experiment [2], 40.2%; in experiment [3] it was -15.2% (active); in [4] it was 12.1%; in experiment [5], 31.2%; in [6] it was -51.7% (active). For the same compound, the growth is -74.6% (active) in experiment [7]; 22.9% in [8]; 2.4% (active) in experiment [9]; 8.89% (active) in [10]; 14.9% in experiment [11]; 2.24% (active) in [12]. Further, the growth in experiment [13] was 27.3%; in experiment [14] it was 0.732% (active); in experiment [15] it was -53.1% (active); in experiment [16], -5.09% (active); in experiment [17], 53.4%; in experiment [18], -24.4% (active). Also, the growth in experiment [19] was 35.1%; in experiment [20] it was -62.3% (active).

Take `CS(=O)(=O)N1CCN(Cc2cc3nc(-c4cccc5[nH]ncc45)nc(N4CCOCC4)c3s2)CC1`: the growth in [1] was 37.7%; in experiment [2], 39.3%; in experiment [3], -6.73% (active); in experiment [4] it was 30.9%; in experiment [5] it was 23.2%; in experiment [6] it was -17.1% (active). Also, the growth in experiment [7] is 20.8%; in experiment [8] it was 8.23% (active); in experiment [9], -7.35% (active); in [10], 1.08% (active); in experiment [11], 18.8%; in experiment [12], 64%. Further, the growth is 1.98% (active) in [13]; 51.5% in experiment [14]; -23.3% (active) in experiment [15]; 30.3% in experiment [16]; 3.4% (active) in experiment [17]; -2.44% (active) in experiment [18]. Also, the growth in experiment [19] is 14.7%; in experiment [20], 40%.

Consider `CO[C@H]1C[C@@H]2CC[C@@H](C)[C@@](O)(O2)C(=O)C(=O)N2CCCC[C@H]2C(=O)O[C@H]([C@H](C)C[C@@H]2CC[C@@H](OC(=O)C(C)(CO)CO)[C@H](OC)C2)CC(=O)[C@H](C)/C=C(\C)[C@@H](O)[C@@H](OC)C(=O)[C@H](C)C[C@H](C)\C=C/C=C/C=C/1C`, for which the growth is 44.4% in experiment [1]; 34.3% in [2]; 38.5% in experiment [3]; 21.8% in experiment [4]; 22.6% in experiment [5]; 9.36% (active) in [6]. Moreover, the growth in experiment [7] was 22.7%; in experiment [8], 22%; in experiment [9], 26.2%; in [10], 28.5%; in experiment [11] it was 37.7%; in experiment [12], 18.3%. Also, the growth was 24% in experiment [13]; 24.8% in experiment [14]; -16.3% (active) in experiment [15]; 30.9% in experiment [16]; 13.6% in experiment [17]; 4.68% (active) in [18]. Further, the results for the growth in [19] and in [20] were 30.4% and 32.3%, respectively.

For `COc1cccc2cc(-c3nc(C4CCC(C(=O)O)CC4)n4ncnc(N)c34)[nH]c12` (stereo not given), the growth was 7.94% (active) in experiment [1]; 7.69% (active) in experiment [2]; 9.76% (active) in experiment [3]; -10% (active) in [4]; 11.1% in [5]; -14.5% (active) in experiment [6]. Moreover, the growth in experiment [7] is -1.72% (active); in experiment [8], 5.25% (active); in experiment [9], -5.64% (active); in experiment [10], 1.83% (active); in experiment [11], 19.2%; in [12], 14%. The growth in experiment [13] was -12% (active); in experiment [14], 19.2%; in [15] it was -23.8% (active); in [16], 16.2%; in experiment [17], -31.2% (active); in experiment [18] it was -25.6% (active). Moreover, the results for the growth in [19] and in [20] were -22.8% (active) and 4.34% (active), respectively.

As for `CN[C@@H]1C[C@H]2O[C@@](C)([C@@H]1OC)n1c3ccccc3c3c4c(c5c6ccccc6n2c5c31)C(=O)N[C@H]4O`, the growth in [1] was -48.8% (active); in [2], -47.1% (active); in experiment [3], -25.8% (active); in experiment [4], -60.8% (active); in experiment [5], -63.7% (active); in [6] it was -9.92% (active). The growth was -37.2% (active) in experiment [7]; -36.8% (active) in experiment [8]; -87.5% (active) in experiment [9]; -80.8% (active) in [10]; 3.62% (active) in experiment [11]; -15.6% (active) in experiment [12]. Also, the growth in experiment [13] was -81.2% (active); in experiment [14], -48.5% (active); in experiment [15], -94.3% (active); in experiment [16] it was -66.5% (active); in experiment [17], -75.8% (active); in experiment [18] it was -88.4% (active). Besides, the growth in experiment [19] was -88.4% (active); in [20], -56.6% (active).

Turning to `CNC(=O)c1nn(C)c2c1C(C)(C)Cc1cnc(Nc3ccc(N4CCN(C)CC4)cc3)nc1-2`, the growth in experiment [1] is 2.37% (active); in experiment [2], 12.3%; in experiment [3], 15.1%; in experiment [4], -9.46% (active); in experiment [5], 7.46% (active); in experiment [6] it was 3.76% (active). In addition, the growth in experiment [7] is -29.4% (active); in experiment [8], -0.797% (active); in experiment [9] it was 12.3%; in experiment [10], -80.1% (active); in [11] it was 15.5%; in [12], 5.4% (active). The growth in [13] was -8.73% (active); in [14], 14.7%; in experiment [15] it was -48.2% (active); in [16] it was 7.96% (active); in experiment [17], 15.3%; in experiment [18], -28.6% (active). Besides, the values for the growth in [19] and in [20] were -14.8% (active) and 12.5%, respectively.

In the case of `O=C1CCC(=O)CC1`, the growth is 103% in experiment [1]; 101% in [2]; 110% in [3]; 102% in experiment [4]; 104% in experiment [5]; 87.4% in [6]. Also, the growth in experiment [7] is 91.2%; in [8], 91.4%; in [9], 104%; in experiment [10], 115%; in [11] it was 110%; in experiment [12], 96.7%. Further, the growth in experiment [13] is 110%; in experiment [14], 105%; in experiment [15], 113%; in [16] it was 98.8%; in [17], 101%; in [18], 95.3%. The growth in experiment [19] was 89.4%; in experiment [20], 98.1%.
